Compound activity: PubChem, several laboratories
tim10-1 inh: inhibits growth of tim10-1 mutant yeast. S. cerevisiae tim10-1 ts strain growth, BacTiter-Glo, 24 h. inhibition, % at 20 µM. hit rate 2.2% among 330,000. AID 463190;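 active = inhibition of at least 40%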;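 also: mutant grown at 25 °C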
SKKanGAS inh: blocks kanamycin growth of S. pyogenes SKKanGAS strain; hit rate 1.3% among 300,000; inhibition, % at 7.5 µM; BacTiter-Glo, 6 h;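 active = mean replicate score, as percent of positive control median, at least 50; inconclusive = mean below 50 but one replicate at or above 50; inactive = mean and every replicate below 50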;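 also: strain carries kanamycin resistance gene driven by streptokinase promoter and grows in 40 µg/ml kanamycin; loss of luminescence reflects streptokinase promoter inhibition or plain growth inhibition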
PfHsp90 set2: inhibits growth of yeast expressing Plasmodium falciparum Hsp90 | S. cerevisiae expressing PfHsp90, BacTiter-Glo ATP, 48 h; yeast lacking PDR1 and PDR3 efflux regulators | inhibition, % at 9.4 µM | hit rate 0.32% among 310,000 | AID 504621;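 active = every replicate shows inhibition above about 80%, whatever the replicate mean, limit read from the data; inconclusive = mean inhibition reaches the set limit but some replicate falls short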
TIM10 inh: inhibits growth of TIM10 yeast strain | S. cerevisiae TIM10 strain growth, BacTiter-Glo luminescence, 24 h | inhibition, % at 10 µM | hit rate 1.4% among 330,000 | AID 463195;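 active = inhibition of 40% or more at the single tested concentration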;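 also: wild-type TIM10 isogenic control strain grown at permissive 25 °C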
tim23-1 inh: growth inhibitors of tim23-1 mutant yeast; S. cerevisiae tim23-1 growth, BacTiter-Glo luminescence, 24 h; inhibition, % at 20 µM; hit rate 1.3% among 330,000;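 active = growth inhibition of the mutant yeast at or above 50%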;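 also: temperature-sensitive mutant grown at 25 °C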
Calb FLC: affects C. albicans growth with fluconazole | C. albicans CaCi-2 (fluconazole-resistant clinical isolate) + fluconazole, Alamar Blue growth, 48 h | growth inhibition, % (test concentration not listed) | hit rate 0.57% among 300,000 | AID 1979;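 active = growth inhibition above about 58% in most replicates, limit read from the data, passing the limit was not always enough; inconclusive = exactly half the replicates above a set limit; inactive = most replicates below a set limit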;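 also: all wells also contain fluconazole at 8 µg/ml as a sub-toxic cotreatment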
Numbers stand for hits; . = inactive; ? = inconclusive; / = no result given. Only some compounds are listed: those with a hit (about 4.7% of all), similar ones and a draw of the others.

SMILES	tim10-1 inh	SKKanGAS inh	PfHsp90 set2	TIM10 inh	tim23-1 inh	Calb FLC
COCCN(C(=O)COC(=O)c1c(NC(C)=O)sc(C)c1C)c1c(N)n(Cc2ccccc2)c(=O)[nH]c1=O	.	.	.	.	.	.
c1ccc(OCc2nc3c4c(ncn3n2)-c2ccccc2CC42CCCC2)cc1	.	52.2	.	.	.	.
COc1ccc(/C=C2/CCC(CN3CCOCC3)C2=O)cc1 (stereo unspecified)	/	/	146	/	/	/
Cc1ccc(N(C)S(=O)(=O)c2ccc3c(c2)CC(C)N3C(=O)C2CC2)cc1 (stereo unspecified)	.	102	.	.	.	.
CC(C)(C)C(=O)NC(=S)NNC(=O)c1sc2ccccc2c1Cl	.	99.7	99.3	.	.	88.3
O=C(NNc1ccccc1)c1ccc(Cl)c(Cl)c1	/	/	.	/	/	/
CC(=O)c1ccc(NS(=O)(=O)c2ccc(-c3cnc(C4CC4)o3)cc2)cc1	.	.	.	.	.	.
Cc1ccc(C)c(N2CC(C(=O)Nc3cc(C)on3)CC2=O)c1 (stereo unspecified)	.	.	.	.	.	.
O=C(N/N=C/c1c(O)n(-c2ccccc2Cl)c(=O)c2ccccc12)c1cccnc1	/	71.4	.	/	/	?
Nc1nc(Nc2ccccc2)nc(NC2CCCCC2)c1[N+](=O)[O-]	.	79.2	.	.	.	.
O=C(O)c1cc(-c2ccccc2)c(N2CCOCC2)s1	.	.	.	.	.	.
Cn1c(=O)cc(OCCCC(=O)Nc2cccnc2)c2ccccc21	.	.	.	.	.	111
N/C(=N\OC(=O)c1ccco1)c1cccnc1	.	.	.	.	.	.
O=C(Nc1cccc(Cl)c1N1CCCCC1)c1ccc2c(c1)OCCO2	.	62	.	.	.	.
CCCc1nc(NCc2ccccc2)c(C#N)c2c1CCCC2	.	74	.	.	.	.
O=C(N/N=C/c1ccccc1O)c1cccc(C(F)(F)F)c1	.	.	.	.	.	80
O=C(Nc1ccncc1)Nc1cccc(C(F)(F)F)c1	.	.	.	.	.	.
Cc1ccc(NC2=C(NC(=O)c3ccccc3)C(=O)c3ccccc3C2=O)cc1Cl	.	73.7	.	.	.	.
Cc1[nH]c(=O)[nH]c(=O)c1S(=O)(=O)Nc1cccc(C(F)(F)F)c1	.	.	.	.	.	.
Cc1nnc(NC(=O)c2ccc(S(=O)(=O)N3CC(C)CC(C)C3)cc2)o1 (stereo unspecified)	.	54	.	.	.	.
O=C(N/N=C/c1cc(Br)ccc1O)C(=O)Nc1ccccc1OC(F)(F)C(F)F	/	103	.	/	/	.
Cc1ccc(/C=C2\Oc3cc(OC(=O)N4CCOCC4)ccc3C2=O)cc1	.	.	.	.	.	.
O=C(COC(=O)C1CC2CCCC(C1)C2=O)NNC(=O)c1ccccc1F (stereo unspecified)	.	.	/	.	.	.
O=C1NC(=S)/C(=C\c2ccc(-c3ccccc3Cl)o2)S1	/	114	.	/	/	.
CC(C)Oc1ccc(C(=O)NC(Cc2c[nH]c3ccccc23)C(=O)NN)cc1 (stereo unspecified)	.	.	.	.	.	.
SMILES	tim10-1 inh	SKKanGAS inh	PfHsp90 set2	TIM10 inh	tim23-1 inh	Calb FLC
Cc1ccccc1NC(=O)C1CC(=O)N(c2ccc3c4c(cccc24)CC3)C1 (stereo unspecified)	.	.	.	.	.	.
O=C(NC(=S)Nc1cccc(Cl)c1N1CCCCC1)c1ccc2c(c1)OCCO2	.	61	.	.	.	.
Nc1ccc(NC(=O)c2cccs2)c(Cl)c1	.	.	.	.	.	.
CCCCC[C@@H]1C=C(C(=O)O)[C@H](c2cccc(C)c2)N1S(=O)(=O)c1ccc(C)cc1	.	/	.	.	.	/
Cc1cc(C)c2c(c1)NC(c1cc3c(cc1Br)OCO3)C1CC=CC21 (stereo unspecified)	/	51	.	/	/	.
COc1ccc(S(=O)(=O)Oc2ccccc2C(=S)N2CCOCC2)cc1	.	.	/	.	.	.
COc1ccc(/C=N/Nc2nc(Nc3ccccc3)nc(N3CCCCC3)n2)cc1OC	.	72	/	.	.	.
O=C(CNC(=O)c1ccco1)NCc1nc2ccccc2[nH]1	.	51	.	.	.	.
COc1ccc(N)c2c1C(=O)c1ccccc1C2=O	/	.	.	/	/	.
CCOC(=O)c1cnc(SC)nc1Nc1cccc2ccccc12	.	.	.	.	.	.
COc1ccc(Cn2c(O)c(/C=N/NC(=O)c3cccnc3)c3ccccc3c2=O)cc1	/	.	.	/	/	102.9
COc1ccccc1/C=C(/C(=O)OCC(=O)Nc1cc(C)ccc1C)c1ccccc1	.	55	.	.	.	.
CCOC(=O)/C(=N\Nc1ccc(OC)cc1)c1csc(Nc2ccccc2)n1	.	60	.	.	.	.
CCOC(=O)c1sc(N2C(=O)C(O)=C(C(=O)c3ccc(C)o3)C2c2cccc([N+](=O)[O-])c2)nc1C (stereo unspecified)	/	61	.	/	/	/
COc1cccc(C(=O)Nc2nnc(-c3ccc(Cl)cc3)o2)c1	.	88	.	.	.	.
Cc1ccc(C2CC(=O)NC(SCc3ccccc3)=C2C#N)cc1 (stereo unspecified)	.	.	.	.	.	.
CC(C)(C)c1nnc(NS(=O)(=O)c2cc(Cl)ccc2Cl)s1	.	.	.	.	.	.
COc1cc(Cn2nnc3ccccc32)cc(Br)c1O	.	.	.	.	.	.
CC(C)(C)OC(=O)NCCCC[C@H](NC(=O)c1[nH]cnc1C(=O)N[C@@H](Cc1ccccc1)C(=O)OC(C)(C)C)C(=O)OC(C)(C)C	.	.	.	.	.	.
CN1CCN(c2c(F)cc3c(=O)c(C(=O)O)cn4c3c2OCN4C)CC1	.	104	.	.	.	.
Cc1ccsc1/C=N/NC(=O)c1ccc(Cn2cc(Br)cn2)o1	.	.	.	.	.	.
COc1ccc(/C=N/NC(=O)CNC(=O)c2ccncc2)cc1	.	.	.	.	.	.
CCN(CC(=O)Nc1c(F)cccc1F)C(=O)CCSc1ccc(F)cc1	.	.	.	.	.	.
CC(C)(C)c1cc(CCC(=O)NN)cc(C(C)(C)C)c1O	.	.	/	.	.	.
